Compound activity deposited in PubChem by The Scripps Research Institute Molecular Screening Center.
This is a sample that favours compounds with a hit; in the whole collection about 3.5% have one here.
MITF primary = human MITF inhibition, primary screen | O75030 | AlphaScreen MITF homodimerization, bead proximity signal | inhibition, % at 2.6 µM | 0.91% of 650,000 active | AID 1259374; in the data active = inhibition above about 50%
Target sequence (O75030 whole entry, looked up): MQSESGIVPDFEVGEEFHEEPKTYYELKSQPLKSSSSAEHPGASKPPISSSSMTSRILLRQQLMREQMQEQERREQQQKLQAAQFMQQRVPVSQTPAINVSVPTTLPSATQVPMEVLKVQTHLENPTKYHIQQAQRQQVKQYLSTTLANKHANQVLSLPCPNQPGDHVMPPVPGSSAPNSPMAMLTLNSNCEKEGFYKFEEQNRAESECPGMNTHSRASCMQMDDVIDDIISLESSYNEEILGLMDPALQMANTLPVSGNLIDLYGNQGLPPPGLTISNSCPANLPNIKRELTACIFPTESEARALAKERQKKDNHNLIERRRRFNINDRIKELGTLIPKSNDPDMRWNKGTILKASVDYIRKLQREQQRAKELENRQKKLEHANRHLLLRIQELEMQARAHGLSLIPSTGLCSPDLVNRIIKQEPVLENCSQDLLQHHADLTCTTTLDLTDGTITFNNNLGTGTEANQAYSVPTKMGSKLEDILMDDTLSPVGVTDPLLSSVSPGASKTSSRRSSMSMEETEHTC
TEAD-YAP inh = TEAD-YAP interaction inhibition; AID 1259422; 1.4% of 640,000 active; inhibition, % at 9.12 µM; HEK-TIYL cells, TEAD-Gal4/YAP UAS-luciferase luminescence; in the data active = inhibition above about 32%
FBW7 activator = activators of human E3 ligase FBW7. Q969H0. AlphaScreen FBW7–phospho-cyclin E peptide binding, activator screen. normalized activity (activation), % at 26.1 µM. 0.13% of 650,000 active. AID 1259310; in the data active = normalized activity above about 1.9%;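 also: purified mutant Fbw7 with reduced substrate affinity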
GPR151 activ = activators of human GPR151. Q8TDV0. PathHunter beta-arrestin GPR151 cells, luminescence. activation, % at 11.2 µM. 1% of 650,000 active; in the data active = activation above about 4.9%
GPR151 confirm = human GPR151 activation, confirmation screen; 6,700 tested, under 10 active; shares compounds with GPR151 activ; AID 1508609; GPR151 PathHunter beta-arrestin cells, luminescence, 90 min; % of EA-reagent control over plate median; activation, % at 11.2 µM;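 active = mean percent activation across replicates above the confirmation screen cutoff of 4.91%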
GPR119 ag = activates human GPR119 in a GPR151 counter-screen. shares compounds with GPR151 activ. GPR119 PathHunter beta-arrestin cells, luminescence, 90 min; 0 = compound-well median, 100 = enzyme-acceptor control. activation, % at 11.2 µM. 0.3% of 6,700 active;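 active = mean percent activation in the counterscreen above 29.09%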;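 also: counterscreen on off-target GPR119 to flag nonselective hits from the GPR151 activator screen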
A number is an active result; i = inactive; nt = not tested or not shown.

SMILES | MITF primary | TEAD-YAP inh | FBW7 activator | GPR151 activ | GPR151 confirm | GPR119 ag
COc1ccc(CCNC(=O)/C=C\C(=O)O)cc1OC | i | i | i | 5.0 | i | i
CC(=O)N/C(=C\c1ccccc1)C(=O)NC(C)(C)C | i | i | i | 5.6 | i | i
O=C(NC1CC1)c1cnc(N2CCN(c3ccccn3)CC2)s1 | i | i | i | 5.0 | i | i
O=C(CN1C(=O)c2cccc([N+](=O)[O-])c2C1=O)OCc1ccc(Cl)cc1 | i | i | i | 7.3 | i | i
CCN(CC)C(=O)C1CCCN(c2nc(Nc3cc(OC)c(OC)c(OC)c3)c3ncn(CCN4CCCC4=O)c3n2)C1 (stereo not given) | i | i | i | i | nt | nt
CC(=O)c1cccc(CN2CCCC(CNC(=O)c3cccs3)C2)c1 (stereo not given) | i | i | i | 10 | i | i
Oc1c(C(Nc2ccccn2)c2ccccn2)ccc2cccnc12 (stereo not given) | i | i | i | i | nt | nt
Cc1ccc(C)c(OCC(=O)N(Cc2nc(-c3ccccc3)no2)C(C)C)c1 | i | i | i | i | nt | nt
CSc1nsc(NC(=O)Cc2n[nH]c(=O)c3ccccc23)n1 | i | i | i | i | nt | nt
OCCCNc1ncc(-c2ccc(Cl)cc2)cn1 | i | i | i | 5.8 | i | i
CCCN(CCC)S(=O)(=O)c1ccc(NS(=O)(=O)c2ccc(F)cc2)cc1 | i | i | i | 6.1 | i | i
CCOc1cc(/C=N/NC(=O)c2nnn(-c3nonc3N)c2CC)ccc1O | i | i | i | 6.9 | i | i
Cc1noc(C)c1-c1cc(NCCCN2CCCC2=O)ncn1 | i | i | i | 5.9 | i | i
COc1cc(C(=O)Nc2nnc(Cc3ccccc3)s2)cc(OC)c1OC | i | i | i | i | nt | nt
C/C(=N\Nc1ccc(C(F)(F)F)cn1)c1ccc(O)cc1 | i | i | i | i | nt | nt
COc1ccc(CNc2nc(Nc3ccc(N4CCOCC4)cc3)nc3nc[nH]c23)cc1 | i | i | i | i | nt | nt
CN1C=C2C(C#N)=C(N)C(C#N)(C#N)C(c3cccc(Cl)c3Cl)C2CC1 (stereo not given) | i | i | i | i | nt | nt
O=C(Oc1ccccc1)c1ccc(NC(=O)c2cc(S(=O)(=O)N3CCOCC3)ccc2Cl)cc1 | i | i | i | i | nt | nt
Cc1cc(C)cc(NC(=O)NC2CCNCC2)c1 | i | i | i | 8.2 | i | i
CCOc1ccc(NC(=O)c2ccc([N+](=O)[O-])cc2Cl)cc1 | i | i | i | 6.4 | i | i
C=CCN(CC(=O)O)S(=O)(=O)c1ccc(C)c(C)c1 | i | i | i | 6.6 | i | i
COc1c(Cl)cc(Cl)cc1C1N(Cc2ccc(Cl)cc2)CCN1Cc1ccc(Cl)cc1 | i | i | i | i | nt | nt
COc1cc2nc(=S)n3[nH]c(CCn4c(C)nc5ccccc54)nc3c2cc1OC | i | i | i | 5.5 | i | i
COc1ccccc1OC(C)C(=O)NC1CCCCC1 (stereo not given) | i | i | i | 6.4 | i | i
Cc1ccc2ccc(S(=O)(=O)N3CCOCC3)cc2c1 | i | i | i | i | nt | nt
SMILES | MITF primary | TEAD-YAP inh | FBW7 activator | GPR151 activ | GPR151 confirm | GPR119 ag
CCOc1ccc(-n2nnnc2SCC(=O)N2CCOCC2)cc1 | i | i | i | 5.3 | i | i
CS(=O)(=O)N(CC(=O)N1CCN(c2ccc(F)cc2)CC1)Cc1ccc(Cl)cc1 | i | i | i | i | nt | nt
CCN(CCO)c1cc(NC(C)C)c2c3c(onc13)-c1ccccc1C2=O | i | i | i | 7.1 | i | i
O=C1c2cccc([N+](=O)[O-])c2C(=O)N1Cc1ccco1 | i | i | i | 5.2 | i | i
Cc1ccc(-c2nc3ccccc3c(=O)n2Cc2csc(-c3ccc(Cl)cc3)n2)cc1 | i | i | i | i | nt | nt
COc1ccc(/C=C2\SC(=N)N(c3nccs3)C2=O)cc1OC | i | i | i | 5.7 | i | i
Cc1cnc(Nc2ccc3ncccc3c2)nc1NCCN(C(C)C)C(C)C | i | i | i | 5.4 | i | i
CCOc1cccc2cc(-c3cn4cc(C)ccc4n3)c(=O)oc12 | i | i | i | 11 | i | i
Cc1cc2c(cc1S(=O)(=O)Nc1ccccn1)OCCN2C | i | i | i | i | nt | nt
COc1cccc(N2CCN(c3cc(NCCO)c([N+](=O)[O-])c4nonc34)CC2)c1 | i | i | i | i | nt | nt
Cc1cccc(CNC2CCN(c3ccc(C(=O)N4CCCC(O)C4)cc3)CC2)n1 (stereo not given) | i | i | i | 6.7 | i | i
COC(=O)CCC(=O)N1CCCC(CCC(=O)N(C)CCc2ccccn2)C1 (stereo not given) | i | i | i | i | nt | nt
